Assay outcomes from PubChem.
12-LOX inh: blocks human arachidonate 12S-lipoxygenase | AID 1671190 | Potency, µM (titrated, usually from 108 µM), for the others: at the top dose activity change, negative = inhibition, most hits filed as inhibitors | purified 12hLO, xylenol orange hydroperoxide absorbance | 580,000 tested, 1.1% active; also: % is scaled to controls: 0 for no effect and ±100 for the full control effect
Target sequence (P18054 whole entry, looked up): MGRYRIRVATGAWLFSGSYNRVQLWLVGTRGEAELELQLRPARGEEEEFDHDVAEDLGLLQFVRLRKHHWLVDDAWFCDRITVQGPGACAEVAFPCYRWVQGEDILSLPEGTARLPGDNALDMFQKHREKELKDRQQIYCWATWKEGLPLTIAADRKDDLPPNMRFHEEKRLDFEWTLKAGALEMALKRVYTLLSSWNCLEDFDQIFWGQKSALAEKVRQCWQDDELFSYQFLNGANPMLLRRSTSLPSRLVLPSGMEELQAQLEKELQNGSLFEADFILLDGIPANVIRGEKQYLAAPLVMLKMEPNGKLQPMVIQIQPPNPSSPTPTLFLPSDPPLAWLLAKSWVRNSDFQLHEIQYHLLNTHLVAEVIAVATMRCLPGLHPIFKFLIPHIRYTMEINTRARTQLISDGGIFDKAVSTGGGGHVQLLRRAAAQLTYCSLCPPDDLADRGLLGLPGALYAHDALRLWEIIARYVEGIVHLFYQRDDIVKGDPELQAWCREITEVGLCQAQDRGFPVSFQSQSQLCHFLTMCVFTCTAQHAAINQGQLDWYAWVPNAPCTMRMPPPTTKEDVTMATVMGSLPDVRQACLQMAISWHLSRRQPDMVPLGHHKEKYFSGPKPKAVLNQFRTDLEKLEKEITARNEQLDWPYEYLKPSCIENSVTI
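Purified human 12hLO at 150 nM in 25 mM Hepes, 0.01% Triton X-100, pH 7.0, preincubated 15 min at room temperature with compound. Reaction started with 40 uM arachidonic acid, 30 min at room temperature. Hydroperoxide measured by Fe-xylenol orange, 573/405 nm absorbance ratio.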
JMJD2A Tudor: inhibitors of human JMJD2A Tudor domain; AlphaScreen JMJD2A-Tudor / H3K4me3 peptide binding; 390,000 tested, 4.4% active; Potency, µM (series often up to 114 µM), without a hit: at the top dose activity change, negative = inhibition, hits mostly inhibitors; AID 504339; O75164; also: % is scaled to controls: 0 for no effect and ±100 for the full control effect; nearly all actives have a fitted effect of over 50% in size
BAZ2B inh: blocks human BAZ2B | Q9UIF8 | AlphaScreen BAZ2B-H3K14Ac peptide displacement | Potency, µM (highest dose often 114 µM), for the others: top-dose activity change, negative = inhibition, actives largely listed as inhibitors | 360,000 tested, 4.4% active; also: % is scaled to controls: 0 for no effect and ±100 for the full control effect; nearly all actives have a fitted effect of over 60% in size
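AlphaScreen displacement of biotin-H3(5-23)K14Ac peptide (50 nM final) from BAZ2B (50 nM final) in PBS pH 7.4, 0.01% Tween-20; complex preformed 30 min RT, then compounds (top 110 uM) 30 min RT, beads 20 min dark.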
G9a block: G9a (human) methyltransferase inhibition; AID 504332; G9a H3K9 monomethylation, AlphaScreen, 2 h; Q96KQ7; Potency, µM (top dose mostly 102 µM), for inactives: at the top dose activity, negative = inhibition, usual class: inhibitors; 350,000 tested, 8.8% active; also: % is scaled to controls: 0 for no effect and ±100 for the full control effect; nearly all actives have a fitted effect of over 75% in size
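Signal arises when biotinylated H3K9 peptide, once monomethylated, bridges streptavidin donor and antibody-captured acceptor beads. Enzyme at 20 nM was preincubated 15 min with test compounds; peptide 500 nM and SAM 20 uM then reacted for 2 h.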
Sfp inh: blocks B. subtilis Sfp PPTase activity. Q9F4F7. Biochemical Sfp PPTase activity, qHTS. Potency, µM, without a hit: largest response in the series, negative = inhibition, actives largely listed as inhibitors. 310,000 tested, 3.5% active. AID 1490;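 also: the enzyme is Sfp with the accession as filed and its product quenches rhodamine fluorescence; 0% = enzyme reaction without inhibitor and -100% = no enzyme wells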
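Fluorescence-quenching assay with 15 nM Sfp, 5 uM rhodamine-CoA and 12.5 uM BHQ-2-labelled ybbR peptide in pH 7.6 Hepes/MgCl2 buffer. Enzyme was pre-incubated with compound for 15 min at room temperature. Rate was taken from the 30-min fluorescence change (525/598 nm).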
HP1b chromo inh: HP1-beta chromodomain-methylated histone interaction inhibition | P83916 | AlphaScreen HP1-beta / biotin-H3K9me3 peptide binding | Potency, µM (series often up to 114 µM), without a hit: at the highest dose activity change, negative = inhibition, actives largely listed as inhibitors | 390,000 tested, 0.56% active; also: nearly all actives have a fitted effect of over 70% in size
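HP1-beta protein (50 nM final) preincubated 30 min at room temperature with biotinylated H3(1-18)K9me3 peptide (50 nM) in PBS pH 7.4, 0.01% Tween-20, then compound added for 30 min. AlphaScreen streptavidin donor/nickel chelate acceptor beads (10 ug/mL final), 30 min dark, luminescence read.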
* hit, by the source's call; ? = inconclusive; . = no result shown; [ ] = another dose, or the depositor's remark. An excerpt weighted towards active compounds, which were near 8.7% of everything screened. Calls follow the shape of the dose curve; as a rule, active = well fitted curve in the direction sought with a large enough effect; inconclusive = small, poorly fitted or top-dose-only effect, or another doubt; inactive = no such curve, though single readings can be large; an effect the other way counts as inactive or inconclusive. Potency is read from the fitted curve at half-maximal effect.

SMILES	12-LOX inh	JMJD2A Tudor	BAZ2B inh	G9a block	Sfp inh	HP1b chromo inh
COC(=O)CC(NC(=O)Cc1ccccc1Cl)c1cccs1 (stereo unspecified)	-19.1%	.	.	.	.	.
O=C(N/N=C/c1ccncc1)c1cccc(S(=O)(=O)Nc2ccc(Cl)cc2)c1	-4.5%	-14.0%[11.4 µM]	20µM*	-32.9%[59 µM]	56.2µM*	54.1%
CCC(=O)c1ccc(OCC(=O)Nc2cc(S(=O)(=O)N3CCCCC3)ccc2N2CCN(CC)CC2)cc1	?	-30.8%	-35.1%	10µM*	.	-9.0%
CCN(CC)CCN1C(=O)C(=O)/C(=C(/O)c2ccncc2)C1c1ccccc1F (stereo unspecified)	-27.4%	-19.0%	2.0%	79.4µM*	-14.5%	14.3%
CC(C)c1cccc(OCCCCN(C)C)c1	-30.0%	?	?	3.98µM*	79.4µM*	?
N#Cc1c(NCCCO)nc(-c2ccco2)c2c1CCCC2	?	15.2%	6.0%	3.16µM*	39.8µM*	25.4%
CC(C)C[C@@H]1N[C@H](C(=O)NCCOc2ccccc2)Cc2c[nH]c3cccc1c23	11.8%[176 µM]	.	.	.	.	.
CC(C)(C)NCc1cc2ccccc2[nH]c1=O	3.5%	3.8%	3.6%	8.3%	13.3%	33.2%
Clc1ccc(CSc2nc3ncccc3[nH]2)c(Cl)c1	3.8%	.	.	.	.	.
CC(C)(C)C#CCn1c(/C=[N+](\[O-])C2CCCCC2)nc2ccccc21	.	?	50.1µM*	.	7.2%	23.9%
N#Cc1nc(Cc2ccccc2)oc1N1CCN(c2ccccc2)CC1	3.1%[57.4 µM]	28.2µM*	10µM*	?	-6.5%	14.1µM*
O=C(NC(c1ccccc1)c1ccccn1)c1cccc[n+]1[O-] (stereo unspecified)	-3.8%	.	.	.	.	.
O=C(NC1CCC(c2ccccc2)CC1)c1ccc(Cl)nc1 (stereo unspecified)	-14.9%	.	.	.	.	.
O=C(N/N=C/c1ccoc1)c1ccc(Br)cc1	-6.5%	-29.8%	?	53.4%	-7.3%	15.1%
O=C(c1cc2ccccc2o1)N1CCN(C/C=C/c2ccccc2)CC1	-16.7%	-35.6%	20.3%	.	-13.3%	5.4%
Cc1o[nH]c(=O)c1CC[C@H](N)C(=O)O	?	.	.	.	79.4µM*	.
COC(=O)C1=C(C)OC(N)=C(C#N)C1c1ccccc1F (stereo unspecified)	0.0%	-10.4%	-2.4%	-1.9%[59 µM]	-1.5%	14.3%
CC1(C)C(=O)Nc2ccccc2N1C(=O)COC(=O)c1cccc(O)c1	-6.6%	?	.	.	.	6.1%
O=C(/C=C/c1ccccc1)c1ccccc1	2.7%	143.2%	23.7%	-10.5%[59 µM]	?	125.5%
CCOc1ccc(NC(=O)c2sc3nc4c(cc3c2N)CCCCCC4)cc1	?	0.7%	-1.6%	4.4%[59 µM]	.	30.8%
CC(C)c1ccc(S(=O)(=O)Nc2ccc(SC(F)F)cc2)cc1	?	2.0%	21.8%	-6.7%[59 µM]	25.1%	74.9%
O=S(=O)(c1cccc(-c2n[nH]c(=S)n2C2CCCC2)c1)N1CCOCC1	?	3.98µM*	.	10µM*	-10.1%	12.3%
Cn1nc(C(=O)N2CCc3sccc3C2)c2ccccc2c1=O	39.4%	.	.	.	.	.
CCN(C(=O)CCS(=O)(=O)c1cccc2nsnc12)c1cccc(C)c1	-21.6%	-11.0%	-1.8%	-6.0%[59 µM]	4.2%	26.0%
O=C(Cn1nc(-c2ccco2)ccc1=O)Nc1cc(Cl)ccc1Cl	25.3%	-12.5%	7.9%	.	44.7µM*	28.8%
COc1cc(OC)c(OC)cc1/C=N/n1c(-c2n[nH]c3c2CCC3)n[nH]c1=S	-5.0%	3.16µM*	-22.4%	1.58µM*	22.4µM*	-25.8%
CC(=O)Nc1ccc(NC(=O)C2CCN(S(=O)(=O)c3ccc4c(c3)OCCO4)CC2)cc1	-3.7%	-5.4%	13.2%	17.8µM*	.	27.6%
CC(OC(=O)Cc1n[nH]c(=O)c2ccccc12)C(=O)NCc1ccccc1 (stereo unspecified)	7.7%	.	.	.	.	.
O=C(c1ccco1)N(Cc1ccc(Cl)cc1)Cc1ccco1	-23.2%	-4.9%	?	31.6µM*	0.9%	32.0%
